Laboratory results: article PMC8384837, “Expanding the binding specificity for RNA recognition by a PUF domain”

Target: PUM1 PUF domain R4-PFG (Homo sapiens, UniProt Q14671 828-1176, N971P;H972F;Q975G)
Experiment: yeast three-hybrid, YBZ-1, SC-Leu-His + 0.5 mM 3-AT, 4 days
Conditions: tags: N-Gal4 AD-HA kept; label: inside an RPR1-promoter hybrid RNA with tandem MS2 sites; ssRNA
Procedure, shortened: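 A centromeric plasmid in strain YBZ-1 co-expressed Pumilio-1 PUF domain libraries, randomized at the three base-contacting residues of each repeat, with matching RNA elements; the strain carries a LexA–MS2 coat fusion and a HIS3 reporter. After four days on SC-Leu (input) or SC-Leu-His + 0.5 mM 3-AT (selection), the repeat regions were PCR-amplified and Illumina-sequenced. The interaction score is the log change in variant frequency from input to selection, using log2 and a pseudocount of 1 where absent.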

Sequence | binding signal
GGCUAGAACUAGUGGAUCCCCCGGCGCCCGGCGGCUCGAGCCCGGGUAAGUGUAUAUAGUCUGCAUGCCGCCGGGCGCCAUGCCUGCAGGUCGACUCUAGAAAACAUG | 7.12 log2 enrichment (interaction score)
GGCUAGAACUAGUGGAUCCCCCGGCGCCCGGCGGCUCGAGCCCGGGUAAGUGUAAAUAGUCUGCAUGCCGCCGGGCGCCAUGCCUGCAGGUCGACUCUAGAAAACAUG | 6.55 log2 enrichment (interaction score)
GGCUAGAACUAGUGGAUCCCCCGGCGCCCGGCGGCUCGAGCCCGGGUAAGUGUACAUAGUCUGCAUGCCGCCGGGCGCCAUGCCUGCAGGUCGACUCUAGAAAACAUG | 6.74 log2 enrichment (interaction score)
